Holding throughout (design): scale not given: direction of the effect not stated beside the values
Assay [1] concerns the target Protein translocase subunit SecA (Escherichia coli (strain K12)) (UniProt P10408). As to the kind of experiment: Assay to Identify E. coli SecA ATPase Inhibitors. It counts as functional. The note with it: 30 µM.
Assay [2] has as its target T1, Ubiquitin-activating enzyme e1, putative (Leishmania donovani (strain BPK282A1)) (UniProt E9BSI1).
T1 sequence (whole entry): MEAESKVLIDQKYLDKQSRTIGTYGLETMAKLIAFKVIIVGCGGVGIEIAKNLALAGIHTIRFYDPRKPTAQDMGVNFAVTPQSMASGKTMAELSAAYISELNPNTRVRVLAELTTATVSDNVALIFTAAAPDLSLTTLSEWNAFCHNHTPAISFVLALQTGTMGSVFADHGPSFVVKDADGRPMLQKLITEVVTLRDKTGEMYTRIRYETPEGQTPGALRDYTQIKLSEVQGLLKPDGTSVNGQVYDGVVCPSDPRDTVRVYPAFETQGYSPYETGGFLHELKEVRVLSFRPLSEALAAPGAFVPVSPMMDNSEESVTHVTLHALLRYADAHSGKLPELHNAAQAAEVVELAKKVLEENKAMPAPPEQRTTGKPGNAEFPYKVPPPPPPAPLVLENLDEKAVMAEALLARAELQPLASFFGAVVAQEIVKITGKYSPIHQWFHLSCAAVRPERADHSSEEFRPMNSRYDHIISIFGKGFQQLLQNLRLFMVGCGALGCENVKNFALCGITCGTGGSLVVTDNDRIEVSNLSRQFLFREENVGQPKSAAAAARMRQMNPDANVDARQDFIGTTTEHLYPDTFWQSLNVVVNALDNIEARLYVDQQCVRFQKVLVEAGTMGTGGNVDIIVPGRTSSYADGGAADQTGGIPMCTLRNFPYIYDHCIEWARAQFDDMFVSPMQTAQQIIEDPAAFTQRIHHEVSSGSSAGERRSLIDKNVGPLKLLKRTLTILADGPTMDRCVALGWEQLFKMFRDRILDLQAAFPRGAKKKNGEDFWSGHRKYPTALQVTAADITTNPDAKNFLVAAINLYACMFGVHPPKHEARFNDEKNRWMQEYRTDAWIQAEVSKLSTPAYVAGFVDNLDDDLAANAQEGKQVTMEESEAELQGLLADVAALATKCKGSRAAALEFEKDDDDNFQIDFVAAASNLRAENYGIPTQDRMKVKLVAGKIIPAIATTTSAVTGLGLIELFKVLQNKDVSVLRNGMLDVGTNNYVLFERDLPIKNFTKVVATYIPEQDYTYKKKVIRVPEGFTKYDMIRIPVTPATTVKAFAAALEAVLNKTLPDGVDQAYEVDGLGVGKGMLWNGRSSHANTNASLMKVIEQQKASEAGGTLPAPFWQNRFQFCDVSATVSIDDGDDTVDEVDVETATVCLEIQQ
As to the kind of experiment: Leishmania donovani Ubiquitin Activating Enzyme (LdE1). It counts as functional. The settings on record: 30 µM.

The target of assay [3] is AMP-activated protein kinase, AMPK (Homo sapiens) (UniProt P54646+O43741+P54619+Q9UGJ0+Q9Y478+Q13131+Q9UGI9). The assay can be described thus: AMP-dependent Kinase enzyme assay. An in vitro enzyme assay that detects ADP turnover that is directly proportional to AMPK activity. This uses naive AMPK that is activated during the assay with MK-8722. The note with it: 30 µM. It counts as functional.

In assay [4] the target is Sialic acid-binding Ig-like lectin 9 (Homo sapiens) (UniProt Q9Y336). As to the kind of experiment: Hs-Siglec9 ALPHAscreen SOP 20170721. The settings on record: 10 µM.
The subject of a further assay is Trypanosoma cruzi. As to the kind of experiment: Trypanosoma cruzi phosphomannomutase and mannose-1-phosphate guanylyltransferase assay. It is filed as functional. The settings on record: 10 µM.
Assay [5] concerns the target T2, Arginase-2, mitochondrial (Homo sapiens) (UniProt P78540).
T2 sequence (whole entry): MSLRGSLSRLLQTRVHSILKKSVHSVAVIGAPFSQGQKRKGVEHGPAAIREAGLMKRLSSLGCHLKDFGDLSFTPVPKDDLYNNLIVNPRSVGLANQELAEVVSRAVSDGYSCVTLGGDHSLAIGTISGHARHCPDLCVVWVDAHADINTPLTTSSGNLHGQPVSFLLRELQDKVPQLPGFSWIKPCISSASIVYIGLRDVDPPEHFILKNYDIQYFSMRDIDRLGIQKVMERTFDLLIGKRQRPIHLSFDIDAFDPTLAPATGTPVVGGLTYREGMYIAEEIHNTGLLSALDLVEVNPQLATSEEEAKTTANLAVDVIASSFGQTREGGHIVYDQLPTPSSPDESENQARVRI
The assay can be described thus: in vitro enzyme assay to detect the production of urea directly proportional to the activity of Arginase II. Also: in the data most compounds retested in dose-response had high values. The settings on record: 33.3 µM. It counts as functional.

In assay [6] the target is T3, Proteasome subunit beta (Trypanosoma cruzi) (UniProt O96673).
T3 sequence (whole entry): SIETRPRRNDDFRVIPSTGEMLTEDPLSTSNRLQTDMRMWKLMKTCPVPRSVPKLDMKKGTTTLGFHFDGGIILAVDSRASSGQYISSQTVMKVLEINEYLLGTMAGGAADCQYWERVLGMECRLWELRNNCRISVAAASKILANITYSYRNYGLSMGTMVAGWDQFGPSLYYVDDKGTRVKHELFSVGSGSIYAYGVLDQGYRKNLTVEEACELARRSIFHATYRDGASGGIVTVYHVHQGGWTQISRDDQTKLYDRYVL
The assay can be described thus: Trypanosoma cruzi proteasome chymotrypsin-like activity (TcProtChymo) assay. Also: in the data most compounds retested in dose-response had high values. It is filed as functional. The settings on record: 9.37 µM.

A further assay is filed under the species Homo sapiens. The assay can be described thus: To identify inhibition of the IFN signalling (Jak-Stat) pathway via expression of an eGFP reporter gene under the control of an IFN-stimulated response element (ISRE) containing MxA promoter. It is filed as functional. The settings on record: 30 µM. Background: In a reporter assay the amount or activity of a reporter protein is the signal.

Assay [7] concerns the target T4, Tyrosyl-tRNA synthetase, putative (Trypanosoma cruzi (strain CL Brener)) (UniProt Q4DSP6).
T4 sequence (whole entry): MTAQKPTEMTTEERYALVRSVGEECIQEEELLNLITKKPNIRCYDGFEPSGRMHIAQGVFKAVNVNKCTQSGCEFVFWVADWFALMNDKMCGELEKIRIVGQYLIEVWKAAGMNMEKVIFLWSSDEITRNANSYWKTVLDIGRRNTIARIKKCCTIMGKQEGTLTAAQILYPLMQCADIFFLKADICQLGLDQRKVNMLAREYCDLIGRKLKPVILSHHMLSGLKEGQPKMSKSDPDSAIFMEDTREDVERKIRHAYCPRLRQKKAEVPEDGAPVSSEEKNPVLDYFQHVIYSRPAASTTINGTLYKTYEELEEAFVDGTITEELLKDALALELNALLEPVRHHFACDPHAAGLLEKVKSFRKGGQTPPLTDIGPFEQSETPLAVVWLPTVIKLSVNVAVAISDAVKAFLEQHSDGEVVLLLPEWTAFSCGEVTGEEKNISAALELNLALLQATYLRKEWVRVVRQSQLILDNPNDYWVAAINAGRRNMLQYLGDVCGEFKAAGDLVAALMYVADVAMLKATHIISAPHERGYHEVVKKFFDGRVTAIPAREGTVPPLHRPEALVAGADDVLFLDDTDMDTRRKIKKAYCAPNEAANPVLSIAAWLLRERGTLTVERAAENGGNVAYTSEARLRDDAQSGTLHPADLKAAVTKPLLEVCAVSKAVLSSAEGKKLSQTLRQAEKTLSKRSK
As to the kind of experiment: Trypanosoma cruzi tyrosyl tRNA synthetase (TcYRS) _High Tyrosine SOP. Also: in the data most compounds retested in dose-response had high values. It counts as functional. The note with it: 30 µM.

The target in assay [8] is T4, Tyrosyl-tRNA synthetase, putative (Trypanosoma cruzi (strain CL Brener)). The assay can be described thus: Trypanosoma cruzi tyrosyl tRNA synthetase (TcYRS) SOP. It counts as functional. The note with it: 30 µM.
Assay [9] has as its target Chromo domain-containing protein 1 (Saccharomyces cerevisiae (strain ATCC 204508 / S288c) (Baker's yeast)) (UniProt P32657). As to the kind of experiment: ScCHD-1 Enzyme Inhibition Assay. Also: in the data most compounds retested in dose-response had high values. It counts as functional. The note with it: 30 µM.

For some of these results: Entries with a potency or affinity are not part of this list.

Chain of Protein translocase subunit SecA (Escherichia coli (strain K12)) (P10408 whole entry): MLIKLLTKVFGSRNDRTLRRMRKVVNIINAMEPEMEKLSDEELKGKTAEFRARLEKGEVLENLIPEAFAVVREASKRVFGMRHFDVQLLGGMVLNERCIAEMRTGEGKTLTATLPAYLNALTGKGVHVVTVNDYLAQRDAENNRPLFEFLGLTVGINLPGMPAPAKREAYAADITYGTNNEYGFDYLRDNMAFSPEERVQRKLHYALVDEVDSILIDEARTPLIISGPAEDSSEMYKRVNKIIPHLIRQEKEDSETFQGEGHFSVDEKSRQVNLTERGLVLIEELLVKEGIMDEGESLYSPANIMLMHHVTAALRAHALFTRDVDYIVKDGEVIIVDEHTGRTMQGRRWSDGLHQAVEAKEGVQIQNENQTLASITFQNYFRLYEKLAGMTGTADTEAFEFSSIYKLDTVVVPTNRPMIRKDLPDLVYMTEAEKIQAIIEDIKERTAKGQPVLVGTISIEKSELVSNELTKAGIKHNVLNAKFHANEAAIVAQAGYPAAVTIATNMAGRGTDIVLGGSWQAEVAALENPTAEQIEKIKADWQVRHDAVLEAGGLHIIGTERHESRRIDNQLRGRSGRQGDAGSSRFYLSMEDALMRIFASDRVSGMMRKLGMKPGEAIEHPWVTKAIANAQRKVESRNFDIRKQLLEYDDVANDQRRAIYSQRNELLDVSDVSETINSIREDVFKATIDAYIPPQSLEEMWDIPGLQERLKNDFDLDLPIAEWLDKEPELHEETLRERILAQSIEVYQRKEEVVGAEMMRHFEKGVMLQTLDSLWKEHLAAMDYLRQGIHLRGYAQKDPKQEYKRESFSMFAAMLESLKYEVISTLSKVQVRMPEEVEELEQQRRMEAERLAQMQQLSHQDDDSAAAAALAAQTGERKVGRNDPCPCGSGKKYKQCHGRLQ
Chain of Chromo domain-containing protein 1 (Saccharomyces cerevisiae (strain ATCC 204508 / S288c) (Baker's yeast)) (P32657 whole entry, the tested form may be a part): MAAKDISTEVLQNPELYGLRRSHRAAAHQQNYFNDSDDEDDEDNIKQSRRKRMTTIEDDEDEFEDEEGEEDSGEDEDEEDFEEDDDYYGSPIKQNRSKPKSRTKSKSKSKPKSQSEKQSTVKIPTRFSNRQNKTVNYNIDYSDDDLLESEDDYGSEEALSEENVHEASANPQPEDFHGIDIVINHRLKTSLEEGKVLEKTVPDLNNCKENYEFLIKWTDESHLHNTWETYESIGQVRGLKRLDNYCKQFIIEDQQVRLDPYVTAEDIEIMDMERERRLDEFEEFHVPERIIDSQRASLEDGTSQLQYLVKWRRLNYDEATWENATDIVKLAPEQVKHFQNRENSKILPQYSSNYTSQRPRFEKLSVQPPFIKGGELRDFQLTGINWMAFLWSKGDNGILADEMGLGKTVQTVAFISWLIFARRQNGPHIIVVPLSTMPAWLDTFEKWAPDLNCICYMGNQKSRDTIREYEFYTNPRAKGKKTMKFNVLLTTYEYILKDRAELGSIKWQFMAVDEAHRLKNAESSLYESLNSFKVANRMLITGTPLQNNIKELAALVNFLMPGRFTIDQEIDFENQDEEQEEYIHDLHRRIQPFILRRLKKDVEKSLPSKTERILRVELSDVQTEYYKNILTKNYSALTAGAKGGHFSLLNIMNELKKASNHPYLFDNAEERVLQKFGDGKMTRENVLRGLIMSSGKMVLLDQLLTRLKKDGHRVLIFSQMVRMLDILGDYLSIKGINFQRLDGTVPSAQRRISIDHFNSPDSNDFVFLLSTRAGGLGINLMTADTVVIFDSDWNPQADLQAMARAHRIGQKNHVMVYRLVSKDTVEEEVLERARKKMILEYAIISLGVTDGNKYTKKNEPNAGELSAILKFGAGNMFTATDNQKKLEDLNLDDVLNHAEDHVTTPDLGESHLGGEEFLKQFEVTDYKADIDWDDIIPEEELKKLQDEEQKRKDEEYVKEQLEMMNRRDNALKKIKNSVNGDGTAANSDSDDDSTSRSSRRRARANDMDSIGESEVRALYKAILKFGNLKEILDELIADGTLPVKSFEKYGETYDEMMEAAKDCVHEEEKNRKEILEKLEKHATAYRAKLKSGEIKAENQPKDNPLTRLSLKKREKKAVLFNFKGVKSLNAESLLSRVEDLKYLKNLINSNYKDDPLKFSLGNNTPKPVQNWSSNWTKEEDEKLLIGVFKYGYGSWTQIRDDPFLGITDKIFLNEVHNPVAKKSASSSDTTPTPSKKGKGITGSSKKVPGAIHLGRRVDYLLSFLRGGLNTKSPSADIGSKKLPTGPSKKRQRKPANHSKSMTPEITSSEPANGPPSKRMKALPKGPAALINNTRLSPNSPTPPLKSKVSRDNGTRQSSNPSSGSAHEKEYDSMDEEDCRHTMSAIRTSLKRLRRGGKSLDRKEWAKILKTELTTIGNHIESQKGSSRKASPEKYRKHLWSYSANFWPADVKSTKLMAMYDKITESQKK
Chain of Sialic acid-binding Ig-like lectin 9 (Homo sapiens) (Q9Y336 whole entry): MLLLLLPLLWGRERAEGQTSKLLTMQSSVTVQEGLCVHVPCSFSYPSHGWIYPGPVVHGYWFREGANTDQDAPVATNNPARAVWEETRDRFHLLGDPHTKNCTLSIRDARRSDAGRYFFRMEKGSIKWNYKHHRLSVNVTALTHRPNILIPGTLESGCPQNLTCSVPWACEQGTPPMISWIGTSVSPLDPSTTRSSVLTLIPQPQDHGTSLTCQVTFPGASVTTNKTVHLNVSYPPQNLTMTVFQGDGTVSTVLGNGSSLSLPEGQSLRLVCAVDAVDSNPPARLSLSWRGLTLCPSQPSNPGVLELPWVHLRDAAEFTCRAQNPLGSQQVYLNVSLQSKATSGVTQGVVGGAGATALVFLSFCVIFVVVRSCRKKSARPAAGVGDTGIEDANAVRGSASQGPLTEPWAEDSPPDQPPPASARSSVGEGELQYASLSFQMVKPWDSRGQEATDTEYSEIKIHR

Turning to `COc1ccc(-c2cnc(CN3CCn4c(C)nnc4C3)o2)cc1`, the Percent Effect in [1] was -8.18%; in assay [2], 5.26%; in [3], -2.37%; in assay [4] it was 6.41%; in the assay with Trypanosoma cruzi, 10.9%; in assay [5] it was -3.06%. The Percent Effect was 7.18% in [6]; 11.6% in the assay filed under Homo sapiens; 6.37% in assay [7]; 19.5% in [8]; -14.7% in [9].
Take `CC(O)CN1CCC(CNCc2c[nH]nc2C(C)(C)C)CC1` (stereo unspecified): the Percent Effect in assay [1] is -6.44%; in assay [2], 18.9%; in assay [3] it was -5.82%; in assay [4], 1.39%; in the assay with Trypanosoma cruzi, -6.7%; in [5], -2%. Moreover, the Percent Effect in assay [6] is 11.9%; in the assay filed under Homo sapiens, 13.9%; in assay [7], 4.43%; in assay [8], 3.7%; in assay [9] it was -9.13%.
In the case of `CCS(=O)(=O)N1CCc2c(cccc2NC(=O)NCCOC)C1`, the Percent Effect in [1] is -5.83%; in assay [2] it was 5.26%; in assay [3], 6.05%; in assay [4], 2.98%; with Trypanosoma cruzi, -0.0974%; in assay [5] it was -2.37%. Besides, the Percent Effect was 7.77% in assay [6]; 8.27% in the assay filed under Homo sapiens; 4.25% in assay [7]; 13% in assay [8]; -5.11% in assay [9].
Regarding `O=C(CCCNc1ncccn1)N1CCCC(n2cccn2)C1` (stereo unspecified), the Percent Effect in assay [1] was -7.67%; in [2] it was -1.27%; in assay [3], 0.0579%; in assay [4] it was -1.81%; in the assay on Trypanosoma cruzi it was -3.18%; in assay [5], -4.52%. Also, the Percent Effect is 2.23% in assay [6]; 14.1% in the assay listed under Homo sapiens; -3.12% in assay [7]; -2.53% in assay [8]; -14.1% in assay [9].
As to `c1cnc2c(c1)cc([C@H]1CCCO1)n2CCN1CCOCC1`, the Percent Effect is -4.11% in [1]; 9.46% in [2]; 14.2% in [3]; 5.59% in assay [4]; -0.593% with Trypanosoma cruzi; -5.8% in assay [5]. Besides, the Percent Effect is 3.9% in [6]; 3.93% in the assay filed under Homo sapiens; 1.07% in [7]; 11.7% in assay [8]; -13.8% in assay [9].
As for `CCC1=N[C@@]2(CC[C@@H]3CN(S(=O)(=O)CC)C[C@@H]32)C(=O)N1CC(C)C`, the Percent Effect in [1] was -2.87%; in assay [2], 2.6%; in assay [3] it was -1.61%; in assay [4], 11.1%; in the assay on Trypanosoma cruzi, -0.493%; in [5], -1.94%. Also, the Percent Effect in [6] is 0.348%; in the assay filed under Homo sapiens, 18.4%; in assay [7] it was 2.12%; in [8], 8.97%; in [9] it was -4.63%.
With `COCCNC(=O)CN1CCN(c2nc(C)cs2)C(C)C1` (stereo unspecified), the Percent Effect in assay [1] is -6.14%; in [2], 16.2%; in [3] it was -5.78%; in assay [4], 22%; with Trypanosoma cruzi it was 5.11%; in assay [5], -1.29%. The Percent Effect was 13.3% in assay [6]; -1.44% in the assay listed under Homo sapiens; 2.97% in [7]; 15.8% in [8]; -7.53% in assay [9].
For the compound `COc1ccc(CN(C)C(=O)NCc2c(C)cc(C)[nH]c2=O)cc1`, the Percent Effect is -4.97% in [1]; 15.8% in [2]; -2.27% in assay [3]; -2.15% in [4]; -0.84% in the assay with Trypanosoma cruzi; 1.08% in assay [5]. Besides, the Percent Effect was 2.12% in [6]; 9.7% in the assay listed under Homo sapiens; 3.45% in [7]; 18.5% in assay [8]; -0.177% in [9].
Take `CC(CN1CCOCC1)NCC1CCN(c2cnn(C)c(=O)c2)CC1` (stereo unspecified): the Percent Effect is -4.77% in assay [1]; -1.39% in [2]; -4.64% in assay [3]; 1.85% in [4]; -1.85% in the assay on Trypanosoma cruzi; -0.883% in assay [5]. Also, the Percent Effect in assay [6] was 4.21%; in the assay listed under Homo sapiens, -10.4%; in [7], 0%; in [8], -10.3%; in assay [9], 1.95%.
As to `CS(=O)(=O)c1snnc1C1CCN(Cc2ccncc2)CC1`, the Percent Effect in assay [1] is -6.59%; in assay [2] it was 4.05%; in assay [3], 2.28%; in [4] it was -0.45%; in the assay with Trypanosoma cruzi, -3.75%; in assay [5] it was -2.09%. The Percent Effect is 9.83% in assay [6]; 23.2% in the assay filed under Homo sapiens; 0% in assay [7]; 1.3% in [8]; 5.8% in assay [9].
On to `C=Cc1ccc(C(=O)N2CCCC(Nc3ccc(F)cc3)C2)cc1` (stereo unspecified), for which the Percent Effect in [1] is -3.33%; in assay [2], 8.11%; in assay [3], 2.02%; in assay [4], 27.7%; in the assay with Trypanosoma cruzi, 7.72%; in [5], 0.952%. Further, the Percent Effect in assay [6] is 3.97%; in the assay listed under Homo sapiens, 2.82%; in assay [7], 2.65%; in assay [8] it was 19.5%; in [9] it was -11.2%.

Values taken from ChEMBL document CHEMBL3988442, “University of Dundee, Small-Polar-MMV Screening Library” (2021).
